Records with an inconclusive call do not appear. Values without a mark were called inactive. The source made the active and inactive calls. The call rests on the fitted dose curve; in most records, active means well fitted inhibition curve with a large enough effect; inconclusive means small, poorly fitted or top-dose-only effect; inactive means no such curve, though single readings can be large or run the other way.
Experiment: qHTS for Hypoxia signaling pathway (HIF-1) antagonists against the NCATS CANVASS Library (AID 1347374); further: nearly all actives have a fitted effect of over 60% in size;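 on activity change, negative = inhibition: HRE-bla ME-180 cells stimulated with cobalt chloride to stabilize HIF-1alpha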
Details: HRE-bla ME-180 cells, HIF-1 beta-lactamase reporter, CoCl2; series mostly up to 38.3 µM; activity change, negative = inhibition: at the top concentration
From the text: Natural products and their derivatives continue to be wellsprings of nascent therapeutic potential. However, many laboratories have limited resources for biological evaluation, leaving their previously isolated or synthesized compounds largely or completely untested. To address this issue, the Canvass library of natural products was assembled (https://tripod.nih.gov/canvass), in collaboration with academic and industry researchers, for quantitative high-throughput screening (qHTS) across a diverse set of cell-based and biochemical assays. […] We collected pure natural products to circumvent deconvolution and structure elucidation due to time and resource limitations. The library was formatted into 1536-well plates and evaluated in 50 qHTS (in an 11-pnt concentration series) bioassays with broad scope of disease-relevant mechanisms. The resulting data set from 50 different assays was then systematically analyzed to identify overall trends and specific natural products with interesting biological activities. Reported herein are the results of each individual qHTS and their corresponding assay protocol. During hypoxic conditions, the cellular responses are regulated in large part through the activation of the heterodimeric transcription factor called hypoxia-inducible factor-1 (HIF-1). The assay used is a beta-lactamase reporter gene under control of the hypoxia responsive element (HRE) that has been stably integrated into ME-180 cells. This assay identifies inducers of the HIF-1-signaling pathway. The cytotoxicity of the compound library against HRE-bla ME-180 cell line was tested in parallel by measuring cell viability using CellTiter-Glo assay (Promega, Madison, WI) in the same assay wells. The compounds were also tested for auto fluorescence that may interfere with the biological target readout resulting in potential false positives and/or negatives. National Center for Advancing Translational Sciences (NCATS), Rockville, MD National Institute of Health (NIH), Bethesda, Maryland
HIF-1 antagonist assay protocol: 1. HRE-bla ME-180 cells were dispensed at 2,000 cells per well in 5 uL of assay medium containing 0.5% dialyzed FBS into black wall/clear-bottom 1536-well plates using a Multidrop Combi (Thermo Scientific, Waltham, MA) dispenser. 2. After the assay plates were incubated at 37C and 5% CO2 for 5 hrs, 23 nL of compounds dissolved in DMSO, positive controls or DMSO only was transferred to each well of the assay plate using a Pintool station (Kalypsys, San Diego, CA). 3. One microliter of 60 uM CoCl2 (which enhance the stability of HIF-1alpha) or 1 uL of assay medium was added to the wells using BioRAPTR dispenser. 4. The assay plates were then incubated at 37C and 5% CO2 for 17 hrs. 5. One microliter of CCF4 dye was added the assay plate and incubated at room temperature for 2 hours. 6. The fluorescence intensity was obtained using the EnVision (PerkinElmer, Shelton, CT) plate reader using a 405 nm excitation, and 460 and 530 nm emission filters. 7. To assess cell viability (and for data normalization), 4uL of CellTiter-Glo (Promega) was added to the assay plate using the BioRAPTR dispenser and incubated at room temperature for 30 min. 8. Luminescence signal was obtained using the ViewLux microplate reader (PerkinElmer) using a clear emission mirror, and a 15 sec exposure time, 1x binning settings.
On the % scale 0 is the no-effect control and ±100 the full control effect; potency means the concentration at half of the fitted maximal effect.

Row | Compound | activity change, negative = inhibition | Potency
1 | C[C@]12CC(O)C3[C@@H](CCC4C[C@@H](O)CC[C@@]43CO)[C@@]1(O)CCC2C1=CC(=O)OC1 (stereo partly specified) | -0.374% | –
2 | CO[C@@H](/C=C/CC/C=C/C(=O)O)[C@@H](O)[C@H](C)/C=C(\C)[C@@H](O)[C@H](C)C(=O)CCCC1CC(=O)NC(=O)C1 | 2.33% | –
3 | NCCc1ccccc1 | -0.809% | –
4 | CCN1C[C@]2(C)CC[C@@H](O)[C@]34C1[C@H](C[C@H]23)C12CCC(CC14)[C@](O)(CO)[C@H]2O (stereo partly specified) | 2.54% | –
5 | CNCCc1ccccc1 | 1.22% | –
6 | CCC[C@H]1CC[C@H]2[C@H](C)CCC[C@H]2N1 | -5.04% | –
7 | COc1ccc(C23Oc4cc(OC)cc(OC)c4[C@](O)([C@H](c4ccccc4)C2C(=O)NCCCCNC(=O)c2ccccc2)[C@@H]3O)cc1 (stereo partly specified) | 8.46% | –
8 | CC[N@@+]1([O-])C[C@]2(C)CC[C@@H](O)[C@@]34C5C[C@H]6CC[C@@]5(C(C[C@H]23)C41)[C@H](O)[C@@]6(O)CO (stereo partly specified) | 4% | –
9 | C=C1[C@@H](C)[C@H]2[C@H](Cc3ccccc3)NC(=O)[C@]23OC(=O)/C=C/[C@H](O)CCC[C@@H](C)C/C=C/[C@H]3[C@@H]1O | – | 2.11 µM (active)
10 | CO[C@@H](/C=C/CC/C=C/C(=O)O)[C@@H](O)[C@H](C)[C@@H](O)/C(C)=C/[C@H](C)C(=O)CCCC1CC(=O)NC(=O)C1 | 3.35% | –
11 | CCCCC[C@@H]1OC(=O)[C@@H](C)N(C)C(=O)[C@H](CCCCC)OC(=O)C(C)N(C)C(=O)[C@H](CCCCC)OC(=O)[C@@H](C)N(C)C(=O)[C@H](CCCCC)OC(=O)C(C)N(C)C1=O (stereo partly specified) | – | 11.8 µM (active)
12 | C/C=C1/CN2CC[C@]34C(=Nc5ccccc53)[C@@H]2C[C@@H]1[C@H]4C(=O)OC | 1.17% [at 76 µM] | –
13 | O=C(c1ccccc1O)c1[nH]c(Cl)c(Cl)c1-n1c(C(=O)c2ccccc2O)cc(Cl)c1Cl | – | 1.18 µM (active)
14 | COC(=O)C1=C2Nc3ccccc3[C@@]23CCN2CC(C(C)=O)C1C[C@H]23 (stereo partly specified) | 11.8% | –
15 | CN1C(=O)[C@]23CC4C(C)(C)[C@@]5(C[C@@]41CN2CC[C@@]3(C)O)C(=O)Nc1c5ccc2c1OC=CC(C)(C)O2 (stereo partly specified) | 20.9% | –
16 | CC[C@@H]1CN2CC[C@@]3(O)C(=Nc4cccc(OC)c43)[C@@H]2C[C@@H]1/C(=C\OC)C(=O)OC | -8.31% | –
17 | COc1ccc2c(c1)[nH]c1c(C)nccc12 | – | 17.2 µM (active)
18 | CCN1C[C@]2(C)CC[C@H](O)[C@]34C1C(C[C@H]23)[C@@]12CC[C@H](CC14)[C@](O)(COC(=O)c1ccc(OC)c(OC)c1)[C@H]2O (stereo partly specified) | 12.9% | –
19 | CO[C@H](c1ccccc1)[C@H]1NC(=O)C(C)NC(=O)C(C[C@@H](C)CO)N(C)C(=O)[C@@H](C(O)c2cn(C(C)(C)C3CO3)c3ccccc23)NC(=O)C(C(C)C=C(C)C)NC(=O)C(CC(C)C)N(C)C(=O)C(C(C)C)NC1=O (stereo partly specified) | -0.0936% [at 22.9 µM] | –
20 | CNCCc1ccc(O)cc1 | -8.57% | –
21 | COc1ccc2c3c([nH]c2c1)C(C)=NCC3 | 5.49% | –
22 | CC1=CC2CC[C@@H]3[C@@H](C)C[C@H](C)[C@@H](C1)N23 (stereo partly specified) | -2.94% | –
23 | CC(=O)N[C@H]1CCN2CCC[C@H]12 | 3.76% [at 85.4 µM] | –
24 | CNCCc1c[nH]c2ccccc12 | 3.37% | –
25 | CCC(=O)CCCCC[C@@H]1NC(=O)[C@H]2CCCCN2C(=O)[C@H]([C@@H](C)CC)NC(=O)[C@H](Cc2cn(OC)c3ccccc23)NC1=O | -64.9% | –
26 | CCCC[C@@H]1CC[C@H]2CCCC(CCC)N12 (stereo partly specified) | 2.25% | –
